Hits are enriched below; roughly 2.9% of the tested compounds scored in any of these assays.
HGIII-sPLA2 inh: Blocks human group III sPLA2 activity. Q9NZ20. QFRET BODIPY PC-A2 liposome hydrolysis, fluorescence. inhibition, % at 12.2 µM. actives 0.56% (n = 370,000);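 active = inhibition above mean plus 3 SD of compounds lying within the high and low control bounds, cut at about 19% in these data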;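 note: 0% = median of test compound wells and 100% = no enzyme DMSO wells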
Rtt109 Vps75: blocks Candida albicans Rtt109/Vps75 acetyltransferase activity; purified Rtt109/Vps75, ThioGlo CoA-SH fluorescence, 4 h; inhibition, % at 34.9 µM; actives 0.16% (n = 330,000);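 active = inhibition of at least 50% in every replicate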
H9c2 protect: modulators protecting cardiomyocytes from myocardial damage; H9c2 cardiomyocytes, H2O2 injury protection, ATPLite, 2 h; protection from H2O2 cell death, % at 20 µM; AID 588492; actives 0.63% (n = 360,000);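 active = compounds giving at least 50% protection of heart cells from peroxide-induced death in the single-dose screen, raw or plate-pattern-corrected value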;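 note: 0% = DMSO wells with peroxide and 100% = DMSO wells without peroxide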
DAGLB inhibitor: diacylglycerol lipase beta (human) inhibition; HEK293T DAGLB membrane lysate, EnzChek fluorogenic substrate; Q8NCG7; inhibition, % at 5.17 µM; actives 0.059% (n = 340,000); in the data active = inhibition above about 34%;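 note: 0% = enzyme with vehicle and 100% = wells lacking enzyme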
Target sequence (Q8NCG7 whole entry, looked up): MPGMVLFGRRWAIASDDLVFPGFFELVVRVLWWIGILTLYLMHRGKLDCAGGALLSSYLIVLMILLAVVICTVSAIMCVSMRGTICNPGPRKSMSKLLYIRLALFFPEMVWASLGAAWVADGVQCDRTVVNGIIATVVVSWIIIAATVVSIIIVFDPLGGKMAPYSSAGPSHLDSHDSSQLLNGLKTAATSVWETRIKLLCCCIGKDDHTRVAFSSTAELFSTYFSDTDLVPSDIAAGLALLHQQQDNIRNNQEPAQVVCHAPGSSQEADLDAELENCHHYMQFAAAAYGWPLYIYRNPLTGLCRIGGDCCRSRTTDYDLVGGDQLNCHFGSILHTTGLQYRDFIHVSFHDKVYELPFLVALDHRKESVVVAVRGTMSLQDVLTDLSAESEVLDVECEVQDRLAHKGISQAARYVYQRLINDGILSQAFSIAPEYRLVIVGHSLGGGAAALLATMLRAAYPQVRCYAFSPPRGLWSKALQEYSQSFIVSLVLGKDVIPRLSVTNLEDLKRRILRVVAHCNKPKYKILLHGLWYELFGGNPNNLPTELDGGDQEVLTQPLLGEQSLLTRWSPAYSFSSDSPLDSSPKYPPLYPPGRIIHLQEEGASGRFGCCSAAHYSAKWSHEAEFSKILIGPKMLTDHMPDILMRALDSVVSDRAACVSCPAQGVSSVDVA
ABHD5 PLIN5 PPI: blocks binding of human ABHD5 to perilipin-5 | actives 0.78% (n = 360,000) | AID 602281 | Split G. princeps luciferase complementation, luminescence, 4 h | inhibition, % at 4 µM;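 active = inhibition above the mean inhibition across every tested compound plus 3 SD, cut at about 22% in these data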;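 note: 0% = DMSO only wells and the 100% control is not disclosed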
Myeloid diff MLP: promotes myeloid progenitor differentiation; calls only at 10 µM; actives 1% (n = 360,000); AID 624256; ER-HoxA9 myeloid progenitors, lysozyme-GFP differentiation, flow cytometry;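 active = normalized GFP-positive differentiation at or above the plate's own cutoff, the solvent-only control mean plus 3 SD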;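 note: cells exposed to compound for four days before flow analysis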
Myeloid diff: promotes myeloid progenitor differentiation; shares compounds with Myeloid diff MLP; ER-HoxA9 myeloid progenitors, GFP/Mac1 double-positive flow; calls only; actives 2% (n = 2,300); AID 651706;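 active = share of green or green-and-red cells above 9 and 9% in run 1 or 4 and 3% in run 2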
GFP autofluor: compound fluorescence in myeloid differentiation counter-screen. shares compounds with Myeloid diff MLP. ER-HoxA9 myeloid progenitors, no estrogen, GFP autofluorescence flow cytometry; vehicle wells 0%, positive control 100%. fluorescence response, % (concentration not given with the values). actives 7.4% (n = 2,300);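 active = over 5% cells positive for green fluorescent reporter, or over 2% positive for both it and APC stain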;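 note: range taken on the double positive population between DMSO and positive control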
* = called active by the depositor.

`CC1=NN(C(=O)c2ccc(Cn3cc(Br)c([N+](=O)[O-])n3)o2)C(O)(C(F)(F)F)C1` (stereo unspecified) gave HGIII-sPLA2 inh -2, Rtt109 Vps75 -3, H9c2 protect 4, DAGLB inhibitor -3, ABHD5 PLIN5 PPI -4 and Myeloid diff MLP inactive.
`CCOc1ccc(CN(C)CC(=O)Nc2cccc3ccccc23)cc1OC` gave HGIII-sPLA2 inh -4, Rtt109 Vps75 -4, H9c2 protect -8, DAGLB inhibitor -4, ABHD5 PLIN5 PPI -2, Myeloid diff MLP inactive, Myeloid diff inactive and GFP autofluor 0.
For Cc1ccc(C2(C)NC(=O)N(CC(=O)NNC(=O)c3cc(C)oc3C)C2=O)cc1 (stereo unspecified) the results were HGIII-sPLA2 inh 5, Rtt109 Vps75 -3, H9c2 protect 0, DAGLB inhibitor -1, ABHD5 PLIN5 PPI 4 and Myeloid diff MLP inactive.
Screening CCN(CC)CCNC(=O)CN1C(=O)CSc2ccc(S(=O)(=O)N3CCOCC3)cc21 returned HGIII-sPLA2 inh 7, H9c2 protect 3, DAGLB inhibitor -8, ABHD5 PLIN5 PPI 5 and Myeloid diff MLP inactive.
For O=C(O)c1ccc(NS(=O)(=O)/C=C/c2ccccc2)cc1O the results were HGIII-sPLA2 inh -3, Rtt109 Vps75 -8, H9c2 protect 0, DAGLB inhibitor 1, ABHD5 PLIN5 PPI 0 and Myeloid diff MLP inactive.
For COC(=O)c1ccc(C2C(C(C)=O)=C(O)C(=O)N2CCO)cc1 (stereo unspecified) the results were HGIII-sPLA2 inh 13, Rtt109 Vps75 -8, H9c2 protect 4, DAGLB inhibitor 0, ABHD5 PLIN5 PPI -5, Myeloid diff MLP inactive, Myeloid diff inactive and GFP autofluor 1.
Screening CC(=O)N1CCN(C2=NC(=O)/C(=C\c3cccs3)S2)CC1 returned HGIII-sPLA2 inh -1, Rtt109 Vps75 0, H9c2 protect 0, DAGLB inhibitor 0, ABHD5 PLIN5 PPI -3 and Myeloid diff MLP inactive.
`CCN(CC)C(=O)C1=C(C)N(CCCN2CCCC2=O)C(=O)C(CC(=O)NC(c2ccccc2)c2ccccc2)C1` (stereo unspecified) gave HGIII-sPLA2 inh 4, H9c2 protect 4, DAGLB inhibitor -2, ABHD5 PLIN5 PPI 1 and Myeloid diff MLP inactive.
For CN(C(=O)CSc1nnc(COc2ccccc2F)n1N)C1CCS(=O)(=O)C1 (stereo unspecified) the results were HGIII-sPLA2 inh 5, Rtt109 Vps75 1, H9c2 protect 2, DAGLB inhibitor -2, ABHD5 PLIN5 PPI 0 and Myeloid diff MLP inactive.
`O=C(NCCN1CCOCC1)c1cccc(S(=O)(=O)N2CCCCCC2)c1` gave HGIII-sPLA2 inh -3, Rtt109 Vps75 31, H9c2 protect 2, DAGLB inhibitor -2, ABHD5 PLIN5 PPI 6 and Myeloid diff MLP inactive.
Screening CCS(=O)(=O)c1nc(S(=O)(=O)c2ccc(Cl)cc2)c(N2CCOCC2)s1 returned HGIII-sPLA2 inh 0, Rtt109 Vps75 -3, H9c2 protect -6, DAGLB inhibitor -4, ABHD5 PLIN5 PPI 0, Myeloid diff MLP inactive, Myeloid diff inactive and GFP autofluor 0.
For CC(=O)Cc1cc(=O)c2c(C)cc(O)c(C3OC(CO)C(O)C(O)C3O)c2o1 (stereo unspecified) the results were HGIII-sPLA2 inh 2, Rtt109 Vps75 4, H9c2 protect 4, DAGLB inhibitor 0, ABHD5 PLIN5 PPI 4, Myeloid diff MLP inactive, Myeloid diff inactive and GFP autofluor 0.
For Cc1c(C(=O)N2CCN(c3ccccc3)CC2)sc2ncnc(N3CCN(c4ccccn4)CC3)c12 the results were HGIII-sPLA2 inh 4, Rtt109 Vps75 4, H9c2 protect 16, DAGLB inhibitor 0, ABHD5 PLIN5 PPI -1, Myeloid diff MLP active, Myeloid diff inactive and GFP autofluor 0.
Screening CCN(C(=O)CSc1nnnn1-c1ccccc1)c1c(N)n(Cc2ccccc2)c(=O)[nH]c1=O returned HGIII-sPLA2 inh -7, Rtt109 Vps75 2, H9c2 protect 11, DAGLB inhibitor -1, ABHD5 PLIN5 PPI -4 and Myeloid diff MLP inactive.

Source: PubChem
